PI4K2A block – qHTS for small molecular inhibitors of PI4K2A. Phosphatidylinositol 4-kinase type 2-alpha (Homo sapiens), Q9BTU6. purified PI4K2A, ADP-Glo luminescence, 1 h; active compounds read low. activity change, negative = inhibition, % at 76.9 µM. 420,000 tested, 0.13% active. AID 1346378, 2018; in the data active means activity change below about -50%; inconclusive means mostly about -30% to -49%;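 further: -100% = wells without enzyme as full effect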
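PI4K2A activity was measured by ADP-Glo luminescence: enzyme (4 ug/mL stock) and phosphatidylinositol (1.2 mM stock) in Tris pH 7.5/MgCl2/EGTA/Triton X-100 buffer were reacted with ATP (300 microM stock) for one hour at ambient temperature.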
Tb PFK inh – qHTS Assay to Find Inhibitors of T. brucei phosphofructokinase. T. brucei PFK, ADP-Glo luminescence. ATP-dependent 6-phosphofructokinase (Trypanosoma brucei brucei), O15648. AID 485367, 2010. Potency, µM (doses to about 57.5 µM), without a hit: at the highest dose activity, negative = inhibition, hits mostly inhibitors. 330,000 tested, 0.17% active;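 further: potency means the concentration at half of the fitted maximal effect; 0% = uninhibited 1x PFK enzyme wells and -100% = no-enzyme wells; nearly all actives have a fitted effect of over 60% in size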
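ADP-Glo luminescence quantified ADP after 45 min at room temperature, with 1.25 nM T. brucei PFK, 0.1 mM ATP and 0.5 mM fructose-6-phosphate in pH 8.0 TEA buffer. qHTS titrations up to 57 µM; curves classified by quality.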
Pin1 inhibitor – qHTS Assay to Find Inhibitors of Pin1. Peptidyl-prolyl cis-trans isomerase NIMA-interacting 1 (Homo sapiens), Q13526. Pin1 FP peptide displacement, HiFluor488, 10 min. Potency, µM (doses to about 115 µM), without a hit: top-dose activity, negative = inhibition, most hits filed as inhibitors. 390,000 tested, 0.009% active; active means well fitted inhibition curve with a large enough effect in the polarisation, with a control signal flat, not every such curve was filed as active; inconclusive means small, poorly fitted or top-dose-only effect, or effect the other way, or a change in a side signal; inactive means no such curve, though single readings can be large or run the other way; the % refers to the polarisation; further: potency means the concentration at half of the fitted maximal effect
PI5P4Ka inh – qHTS for Inhibitors of phosphatidylinositol 5-phosphate 4-kinase (PI5P4K) | Phosphatidylinositol 5-phosphate 4-kinase type-2 alpha (Homo sapiens), P48426 | PI5P4Kalpha enzyme, ADP-Glo luminescence, 60 min; active compounds read low | max response, % | 330,000 tested, 1.2% active; active means max response of -50% or lower; inconclusive means between -30% and -50%; inactive means -30% or higher; further: value at the top dose of about 77 µM
Target sequence (P48426 whole entry, looked up): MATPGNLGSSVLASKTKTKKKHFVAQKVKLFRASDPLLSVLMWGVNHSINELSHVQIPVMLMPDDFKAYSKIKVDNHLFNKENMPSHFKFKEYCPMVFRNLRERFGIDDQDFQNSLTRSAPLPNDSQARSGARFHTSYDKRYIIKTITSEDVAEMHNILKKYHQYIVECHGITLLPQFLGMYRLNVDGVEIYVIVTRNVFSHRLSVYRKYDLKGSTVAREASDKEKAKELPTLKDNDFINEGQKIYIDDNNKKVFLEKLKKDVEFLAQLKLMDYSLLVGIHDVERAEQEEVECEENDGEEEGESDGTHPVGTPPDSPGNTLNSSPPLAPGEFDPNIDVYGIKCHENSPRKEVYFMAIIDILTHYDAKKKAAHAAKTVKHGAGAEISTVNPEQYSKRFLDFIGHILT
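Quantitative HTS of the MLSMR library against PI5P4Kalpha with substrate. ATP added last at 5 microM final; room temperature, 60 minutes. Remaining ATP depleted, ADP converted and read as luminescence.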
PGK inhibitor – qHTS Assay to Find Inhibitors of Phosphoglycerate Kinase; Phosphoglycerate kinase, glycosomal (Trypanosoma brucei brucei), P07378; PGK/GAPDH coupled, Kinase-Glo luminescence, 60 min; Potency, µM (top dose mostly 57.5 µM), without a hit: at the top dose activity change, negative = inhibition, most hits filed as inhibitors; 380,000 tested, 0.043% active; AID 602233, 2012; further: potency means the concentration at half of the fitted maximal effect; nearly all actives have a fitted effect of over 60% in size
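Luminescent ATP detection (Kinase-Glo Plus) follows a 60-minute room-temperature incubation, with wells lacking PGK as controls. Buffer: 100 mM TEA (pH 7.6), 5 mM MgCl2, 0.01% Tween-20. Coupling enzyme GAPDH (100 nM final) supplies unstable 1,3-BPG in-well.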
An asterisk follows results filed as active; i = inactive; ? = inconclusive; · = no result shown. Shown is part of a subset that was picked to be rich in hits. Unless noted, the call rests on the fitted dose curve; in most records, active means well fitted curve in the direction sought with a large enough effect; inconclusive means small, poorly fitted or top-dose-only effect, or another doubt; inactive means no such curve, though single readings can be large; an effect the other way counts as inactive or inconclusive. Unless noted, on the % scale 0 is the no-effect control and ±100 the full control effect.

SMILES | PI4K2A block | Tb PFK inh | Pin1 inhibitor | PI5P4Ka inh | PGK inhibitor
Cc1c(C(N)=O)c(-c2ccccc2)nn1-c1ccccc1 | 1 | 3% | 2% | 0 | 5%
O=C1C(=O)c2ccc(-c3ccccc3)cc2-c2ccccc21 | -63* | -6% | -12% | · | -8%
O=c1[nH]c2ccccc2c2nc3ccccn3c12 | -12 | 1% | 0% | -14 | 0%
Oc1ccc(/C=C/c2ccc3ccccc3n2)cc1 | -75* | -12% | 6% | -23 | -6%
CCCCN(C(=O)Cn1ncc(Cl)c(Cl)c1=O)c1c(N)n(CC(C)C)c(=O)[nH]c1=O | -26 | 1% | ? | -52* | -12%
O=C(/C=C/c1ccco1)NCC1OCCc2ccccc21 (stereo unspecified) | -20 | -29% | ? | -70* | ?
O=C(Nc1ccc(-c2n[nH]c(=S)o2)cc1)c1ccccc1Br | -4 | 4% | -4% | -57* | -7%
CSc1ccc(CCNC(=O)CSc2ccsc2[N+](=O)[O-])cc1 | -12 | -4% | ? | -51* | -9%
O=c1c(O[C@H]2O[C@@H](CO)[C@H](O)[C@@H](O)[C@@H]2O)c(-c2ccc(O)cc2)oc2cc(O)cc(O)c12 | -2 | 19% | ? | -12 | -12%
CC(=O)c1sc2nc(CSc3nnnn3-c3ccccc3)[nH]c(=O)c2c1C | -24 | -14% | ? | -83* | -12%
CC(=O)/C(C#N)=C1\NC(=O)C(Cc2cc(Cl)ccc2Cl)S1 (stereo unspecified) | 1 | -5% | -7% | -53* | -4%
O=C(Nc1cccc(C(=O)N2CCCCC2)c1)C1CC1 | 0 | · | -3% | -5 | -1%
On1ccccc1=S | -15 | -25% | -3% | -100* | 3%
CN(CC(=O)Nc1cccc(F)c1)C(=O)c1ccc(N2C(=O)c3ccccc3C2=O)cc1 | -5 | 2% | 21% | 4 | i
Cc1nc2ccccc2c(=O)n1/N=C/c1ccccc1O | 0 | -2% | -6% | 0 | -3%
CC(=O)OCC(=O)[C@@]1(O)CCC2C3CCC4=CC(=O)CC[C@]4(C)C3[C@@H](O)C[C@@]21C (stereo partly specified) | 2 | · | · | · | ·
CCCCSc1nnc([C@@H]2CCCN2C(=O)OC(C)(C)C)o1 | 5 | -4% | 0% | 2 | -4%
C=COCCNC(=O)Nc1ccc(Cl)c(Cl)c1 | -1 | 15µM* | 5% | · | 1%
CCN1CCN(c2c(Cl)cccc2NC(=O)c2ccco2)CC1 | 7 | -4% | 2% | -2 | -4%
O=c1oc2ccccc2c2oc3cc(O)c(O)cc3c12 | -12 | 0% | ? | -64* | -8%
CCOC(=O)/C=C1\SCC(=O)N1CC(=O)c1ccc[nH]1 | -11 | 15% | 51% | -53* | -6%
CCCCCC(=O)Nc1cccc(C2=NOC3(C2)C[C@@H](C(N)=O)N(C(=O)c2cc([N+](=O)[O-])cc([N+](=O)[O-])c2C)C3)c1 (stereo partly specified) | -2 | 3% | 1% | 1 | -3%
O=C1/C(=C/C=C/c2ccco2)SC(=S)N1c1ccc(O)cc1 | -19 | -22% | ? | -102* | ?
Oc1c(Cl)cc(CN2CCOCC2)c2cccnc12 | ? | ? | -4% | -6 | i
Cc1ccsc1/C=N/Nc1ncc(Cl)cc1Cl | -3 | 2% | -8% | 8 | -2%
O=C(O)c1ccc(Nc2cnc3ccccc3n2)cc1 | -55* | 2% | -1% | ? | -13%
Cc1nc(SCC(=O)c2ccccc2)n[nH]1 | -1 | ? | -9% | -53* | -13%
Cc1c(C(=O)O)sc2nc(CSc3nnc(-c4ccc(F)cc4)n3C)[nH]c(=O)c12 | -7 | 21% | 3% | ? | -3%
COc1ccc(C2=CC3=C(Br)C(=O)C(C)(OC(=O)C4CCCC4)C(=O)C3=CO2)cc1 (stereo unspecified) | ? | -3% | ? | -68* | 18µM*
